The source of these data is PubChem BioAssay (NCATS).

Results filed as inconclusive are left out. Unmarked numbers belong to inactive results. Active and inactive are the calls of the source. Unless noted, calls follow the shape of the dose curve; as a rule, active = well fitted curve in the direction sought with a large enough effect; inconclusive = small, poorly fitted or top-dose-only effect, or another doubt; inactive = no such curve, though single readings can be large; an effect the other way counts as inactive or inconclusive.

The subject of one experiment is CP335. The experiment is described as follows: qHTS profiling for inhibitors of Plasmodium falciparum proliferation (AID 504749). Also: potency is read from the fitted curve at half-maximal effect; nearly all actives have a fitted effect of over 60% in size. The note with it: P. falciparum in erythrocytes, SYBR Green DNA, 72 h; series mostly up to 28.7 µM. The gist of the method: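 Each compound contacts P. falciparum-infected red blood cells for 72 h at 37 C; lysis buffer (Tris, EDTA, saponin, Triton X, SYBR Green I) is added and fluorescence measured next morning; values normalized to controls.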
For orientation: qHTS replaces the single test concentration by a dilution series.

A short description of experiment [1]: Cell Viability - BJ (AID 421; calls by dose curve;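 also: potency is read from the fitted curve at half-maximal effect; cells exposed to compound for 40 hours at 37 °C before readout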). The following applies: BJ fibroblast viability, qHTS. The gist of the method:
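Cytotoxicity in human BJ foreskin fibroblasts is scored as loss of cellular ATP after a 40-hour exposure, measured by luciferase luminescence. Controls are DMSO and 100 uM tamoxifen.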

Experiment [2] is described as follows: Cell Viability - Jurkat (AID 426;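 active = dose-dependent loss of cell ATP signal giving a full or clear fitted curve, ranked by lower potency value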;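 also: potency is read from the fitted curve at half-maximal effect; cells exposed to compound for 40 hours at 37 °C before ATP read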). The note with it: qHTS. The procedure, abridged: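 Cells of the human T-cell leukemia line Jurkat (E6-1) are seeded at 5000 per well, treated with compound across a concentration range for 40 hours at 37 °C, then lysed with CellTiter-Glo; luminescence reports ATP.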
Experiment [3] in a line: Cell Viability - Hek293 (AID 427;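 active = compounds whose dose-response curve shows a full or clear partial loss of cell viability, called from curve shape rather than a numeric limit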;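 also: potency is read from the fitted curve at half-maximal effect; cells exposed to compound for 40 hours at 37 °C before reading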). The note with it: qHTS. The gist of the method:
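qHTS, human embryonic kidney (adenovirus-transformed) cells; 40 hr cpd, 37 °C; CellTiter-Glo ATP luminescence. Norm: DMSO = 0, 100 uM tamoxifen = 100% inhibition. Hill-fit AC50.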

Experiment [4] in a line: Cell Viability - HepG2 (AID 433; calls by dose curve;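 also: potency is read from the fitted curve at half-maximal effect; potency for ATP loss meaning cytotoxicity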). The following applies: qHTS. The gist of the method: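 Read-out is luciferase-based quantitation of cellular ATP as a measure of viable HepG2 cells after 40 h treatment at 37 °C. Signal decrease is scaled between DMSO-only and 100 uM tamoxifen controls, with AC50 fitted by the Hill equation.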
Experiment [5] can be described thus: Cell Viability - MRC5 (AID 434; calls by dose curve;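 also: potency is read from the fitted curve at half-maximal effect; potency reflects cytotoxicity seen as loss of intracellular ATP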). The note with it: MRC5 lung fibroblast viability, qHTS. The gist of the method: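 ATP luminescence read-out (CellTiter-Glo, 20 min RT) after 40 hr, 37 °C compound exposure of 1500 MRC5 cells/well. Data normalized to DMSO (basal) and 100 uM tamoxifen (100% inhibition); AC50 from standard Hill equation.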
Experiment [6] can be described thus: Cell Viability - SK-N-SH (AID 435; calls by dose curve;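 also: potency is read from the fitted curve at half-maximal effect; compound exposure lasted 40 h at 37 °C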). The following applies: SK-N-SH neuroblastoma cell viability qHTS. The procedure, abridged:
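Luminescent ATP signal served as the viability read-out after 40 hours of compound treatment of human neuroblastoma SK-N-SH cells. Concentration-response data, scaled between DMSO and 100 uM tamoxifen, gave AC50 values by standard Hill modeling.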

The nature of experiment [7]: Cell Viability - N2a (AID 540).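 Also: plate controls were DMSO alone for no effect and tamoxifen control for full effect; nearly all actives have a fitted effect of over 45% in size.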 The note with it: N2a mouse neuroblastoma cell viability; activity change, negative = cytotoxicity: at 92.2 µM (top of the series). The gist of the method:
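Cytotoxicity was scored as loss of cellular ATP in N2a cells, a mouse neuroblastoma line. Compounds are applied in a qHTS concentration series for 40 hr at 37 °C.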

Experiment [8] can be described thus: Cell Viability - NIH 3T3 (AID 541).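 Also: plate controls were DMSO alone for no effect and tamoxifen positive control for full effect; nearly all actives have a fitted effect of over 25% in size.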 The following applies: NIH 3T3 cell viability, qHTS; activity change, negative = cytotoxicity: at 92.2 µM (top of the series). The gist of the method:
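Cells seeded at 1000/well, rested 5 hr at 37 °C, then dosed and incubated 40 hr at 37 °C. CellTiter-Glo added, 20 min room temperature, luminescence read. AC50 by Hill fit.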

A short description of experiment [9]: Cell Viability - HUV-EC-C (AID 542). Also: % is scaled to controls: 0 for no effect and ±100 for the full control effect; nearly all actives have a fitted effect of over 35% in size. The procedure, abridged:
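Cells were seeded at 1000 per well and incubated 5 hr at 37 °C before compound addition. After 40 hr at 37 °C, CellTiter-Glo reagent was added for 20 min and luminescence read. AC50 values came from Hill-equation modelling.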

Experiment [10] in a line: Cell Viability - H-4-II-E (AID 543). Also: % is scaled to controls: 0 for no effect and ±100 for the full control effect; nearly all actives have a fitted effect of over 35% in size. The gist of the method: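 Cells seeded at 1500 per well and rested 5 hr; compounds added; 40 hr incubation at 37 °C; CellTiter-Glo added, 20 min at room temperature; luminescence read. Hill-equation fits gave AC50.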
Experiment [11] is described as follows: Cell Viability - SH-SY5Y (AID 544).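 Also: 0% = DMSO alone and -100% = 100 µM tamoxifen; nearly all actives have a fitted effect of over 55% in size.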 The note with it: SH-SY5Y neuroblastoma cell viability; viability change, negative = cytotoxic: at 92.2 µM (top of the series). The procedure, abridged:
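Cells were plated at 1500 per well and allowed 5 hr at 37 °C. Compounds were added across a concentration range and incubated 40 hr at 37 °C. CellTiter-Glo was added for 20 min at room temperature before luminescence reading.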

Experiment [12] in a line: Cell Viability - Mesenchymal (AID 546).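 Also: cells exposed to compound for 40 hours before reading; 0% = DMSO only and -100% = 100 µM tamoxifen.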 The note with it: mesenchymal cells viability, qHTS; activity change, negative = cytotoxicity: at 91.7 µM (top of the series). The procedure, abridged:
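Human renal mesenchymal cells (glomerulus-derived), 1000 cells/well, 5 hr 37 °C pre-incubation; compound 40 hr, 37 °C; CellTiter-Glo, 20 min RT; luminescence; AC50 via Hill equation.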

Experiment [13] concerns the target Estrogen receptor (Homo sapiens) (UniProt P03372). The experiment is described as follows: qHTS assay for small molecule antagonists of estrogen receptor alpha signaling (AID 588513; active = well fitted curve in the direction sought with a large enough effect in the signal ratio, with a control signal flat, not every such curve was filed as active; the % refers to the signal ratio; also: % is scaled to controls: 0 for no effect and ±100 for the full control effect). The gist of the method: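 Fluorescence from CCF4 substrate after 2 h at room temperature gave reporter activity; cells had been exposed to compound and 0.5nM 17-beta-estradiol for 18 h at 37 C. Hill-equation fitting yielded IC50 and maximal response.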

The target in experiment [14] is Glucocorticoid receptor (Homo sapiens) (UniProt P04150). The experiment is described as follows: qHTS assay for small molecule agonists of glucocorticoid receptor signaling (AID 588532; active = well fitted curve in the direction sought with a large enough effect in the signal ratio, with a control signal flat; the % refers to the signal ratio;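 also: 100% = dexamethasone at 0.1 µM and 0% = DMSO only wells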). The following applies: HeLa MMTV-bla, beta-lactamase ratio, agonist, 18 h; active compounds read high; percent of dexamethasone control, DMSO zero. The procedure, abridged: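 HeLa GRE-bla reporter cells; 18 h compound exposure at 37 C; 2 h CCF4 loading at room temperature; fluorescence at 460 and 530 nm; EC50 by Hill equation.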

Experiment [15] has the same target. The experiment is described as follows: qHTS assay for small molecule antagonists of glucocorticoid receptor signaling (AID 588533; active = well fitted inhibition curve with a large enough effect in the signal ratio, with a control signal flat, not every such curve was filed as active; the % refers to the signal ratio; also: potency is read from the fitted curve at half-maximal effect). The procedure, abridged: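 Antagonist-mode qHTS: compound titrations added to GRE-bla HeLa cells, then dexamethasone 2 nM final; 18 h, 37 C. CCF4 FRET fluorescence normalized to dexamethasone and DMSO; IC50 from Hill fit.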
Experiment [16] has as its target Voltage-gated inwardly rectifying potassium channel KCNH2 (Homo sapiens) (UniProt Q12809). The experiment is described as follows: qHTS Assay for Small Molecule Inhibitors of the Human hERG Channel Activity (AID 588834).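 Also: top concentration of the series differs between compounds; % is scaled to controls: 0 for no effect and ±100 for the full control effect; lower thallium flux fluorescence means stronger hERG block; nearly all actives have a fitted effect of over 50% in size.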 The gist of the method: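 Step 1: BacMam hERG transduction of U2OS, 4 hrs RT. Step 2: overnight 37 °C, plate 2000 cells/well, 4 hr. Step 3: FluxOR load, compound 10 min, stimulate, read fluorescence.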

A short description of experiment [17]: qHTS assay for small molecule activators of the p53 signaling pathway (AID 651743; active = well fitted activation curve with a large enough effect in the signal ratio, not every such curve was filed as active; the % refers to the signal ratio; also: % of control where 0% means no effect). The following applies: HCT-116 p53RE-bla, beta-lactamase FRET ratio, 16 h; activation: active compounds read high. The gist of the method: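 Following 16 hours of compound exposure at 37 C, HCT-116 cells bearing the p53RE-bla reporter were loaded with LiveBLAzer B/G FRET substrate for 2 hours at room temperature and fluorescence intensity was recorded.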

The nature of experiment [18]: qHTS assay for small molecule activators of the nuclear factor-kappa B (NF-kB) signaling pathway (AID 651749; active = well fitted activation curve with a large enough effect in the signal ratio; the % refers to the signal ratio; also: % of control where 0% means no effect). The following applies: NF-kB-bla ME-180 cells, beta-lactamase FRET ratio, 16 h; active compounds read high. The procedure, abridged: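 In this qHTS format, compounds acting as activators increase NF-kB-driven beta-lactamase in ME-180 cells, measured as disrupted FRET after 16 hr exposure at 37C and 5% CO2.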

The nature of experiment [19]: qHTS assay for small molecule disruptors of the mitochondrial membrane potential - 1 hr assay (AID 651754; calls by dose curve; also: potency is read from the fitted curve at half-maximal effect; nearly all actives have a fitted effect of over 35% in size). The gist of the method: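 Loss of mitochondrial potential shifts the cationic dye from red mitochondrial aggregates to green cytoplasmic monomers. Cells (HepG2) are treated with compound for 1 hr before a 30 min dye incubation at 37C.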

Sequence of Glucocorticoid receptor (Homo sapiens) (P04150 whole entry, looked up): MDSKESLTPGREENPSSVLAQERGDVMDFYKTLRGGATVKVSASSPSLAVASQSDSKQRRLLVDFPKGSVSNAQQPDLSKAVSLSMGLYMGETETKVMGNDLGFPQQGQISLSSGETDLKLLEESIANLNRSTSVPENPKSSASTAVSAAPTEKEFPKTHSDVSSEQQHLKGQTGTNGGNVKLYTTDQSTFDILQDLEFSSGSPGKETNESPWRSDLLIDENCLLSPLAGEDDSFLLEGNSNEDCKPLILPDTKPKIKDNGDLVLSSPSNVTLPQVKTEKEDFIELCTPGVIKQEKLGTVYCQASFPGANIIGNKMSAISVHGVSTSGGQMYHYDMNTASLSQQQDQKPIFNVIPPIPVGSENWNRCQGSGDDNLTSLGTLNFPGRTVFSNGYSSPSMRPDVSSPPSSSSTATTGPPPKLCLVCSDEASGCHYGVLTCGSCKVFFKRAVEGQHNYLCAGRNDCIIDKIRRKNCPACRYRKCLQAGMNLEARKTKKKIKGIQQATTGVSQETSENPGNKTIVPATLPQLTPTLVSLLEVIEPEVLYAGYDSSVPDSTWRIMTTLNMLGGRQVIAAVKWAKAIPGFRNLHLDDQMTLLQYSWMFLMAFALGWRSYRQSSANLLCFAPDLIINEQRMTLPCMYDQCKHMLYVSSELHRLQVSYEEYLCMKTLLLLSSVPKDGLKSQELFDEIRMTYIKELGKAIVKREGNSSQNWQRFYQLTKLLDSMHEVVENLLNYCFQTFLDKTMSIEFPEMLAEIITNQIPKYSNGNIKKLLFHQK
Sequence of Estrogen receptor (Homo sapiens) (P03372 whole entry, looked up): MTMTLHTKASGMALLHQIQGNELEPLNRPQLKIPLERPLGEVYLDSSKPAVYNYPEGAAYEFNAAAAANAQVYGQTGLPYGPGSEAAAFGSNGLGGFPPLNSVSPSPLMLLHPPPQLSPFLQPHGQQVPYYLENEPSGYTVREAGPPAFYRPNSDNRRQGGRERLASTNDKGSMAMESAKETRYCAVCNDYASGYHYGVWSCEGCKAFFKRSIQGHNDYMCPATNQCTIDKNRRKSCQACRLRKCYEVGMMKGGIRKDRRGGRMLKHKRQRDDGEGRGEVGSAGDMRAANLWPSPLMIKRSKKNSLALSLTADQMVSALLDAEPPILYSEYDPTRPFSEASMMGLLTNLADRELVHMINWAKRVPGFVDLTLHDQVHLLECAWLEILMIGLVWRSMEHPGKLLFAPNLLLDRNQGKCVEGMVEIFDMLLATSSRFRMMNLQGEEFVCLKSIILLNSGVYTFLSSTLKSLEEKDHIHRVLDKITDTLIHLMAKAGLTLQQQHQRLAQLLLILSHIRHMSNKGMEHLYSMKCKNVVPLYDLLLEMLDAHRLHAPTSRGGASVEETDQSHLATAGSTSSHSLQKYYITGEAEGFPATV
Sequence of Voltage-gated inwardly rectifying potassium channel KCNH2 (Homo sapiens) (Q12809 whole entry, looked up): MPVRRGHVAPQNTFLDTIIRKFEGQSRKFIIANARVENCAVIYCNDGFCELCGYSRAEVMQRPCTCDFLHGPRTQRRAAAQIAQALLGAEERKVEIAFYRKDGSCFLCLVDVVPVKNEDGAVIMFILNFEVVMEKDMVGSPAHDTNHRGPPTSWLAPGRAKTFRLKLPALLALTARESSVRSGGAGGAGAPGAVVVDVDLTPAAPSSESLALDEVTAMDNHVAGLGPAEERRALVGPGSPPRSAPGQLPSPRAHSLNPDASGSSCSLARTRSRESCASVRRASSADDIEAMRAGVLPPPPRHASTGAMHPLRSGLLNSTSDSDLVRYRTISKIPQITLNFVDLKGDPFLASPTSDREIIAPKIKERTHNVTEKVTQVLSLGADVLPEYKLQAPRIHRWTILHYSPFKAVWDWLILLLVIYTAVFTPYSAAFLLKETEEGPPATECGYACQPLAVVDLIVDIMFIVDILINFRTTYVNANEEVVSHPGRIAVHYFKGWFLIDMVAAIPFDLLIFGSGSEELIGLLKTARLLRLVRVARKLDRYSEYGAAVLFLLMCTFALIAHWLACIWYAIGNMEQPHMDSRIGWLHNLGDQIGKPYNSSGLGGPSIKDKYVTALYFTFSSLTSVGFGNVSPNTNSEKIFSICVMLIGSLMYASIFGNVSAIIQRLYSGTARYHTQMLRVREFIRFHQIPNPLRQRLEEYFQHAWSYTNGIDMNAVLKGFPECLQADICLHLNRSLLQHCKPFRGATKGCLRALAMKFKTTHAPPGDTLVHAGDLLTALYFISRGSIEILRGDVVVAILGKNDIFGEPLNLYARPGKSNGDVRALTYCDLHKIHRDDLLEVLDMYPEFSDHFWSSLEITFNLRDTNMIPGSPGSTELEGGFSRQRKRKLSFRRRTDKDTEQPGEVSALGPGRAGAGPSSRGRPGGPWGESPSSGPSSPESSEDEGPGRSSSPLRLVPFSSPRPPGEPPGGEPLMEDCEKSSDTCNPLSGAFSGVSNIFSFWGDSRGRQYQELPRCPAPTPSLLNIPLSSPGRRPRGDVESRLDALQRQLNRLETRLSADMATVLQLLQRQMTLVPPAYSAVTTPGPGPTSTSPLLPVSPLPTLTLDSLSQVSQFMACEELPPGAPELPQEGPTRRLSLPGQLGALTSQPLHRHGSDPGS

Consider `CC(C)(C)c1ccc(CN2CCN([C@H](c3ccccc3)c3ccc(Cl)cc3)CC2)cc1`, for which the Potency in the experiment on CP335 is 3.38 µM (active).

Turning to `O=C(O)c1cc(N=Nc2ccc([N+](=O)[O-])cc2)ccc1O`, the Potency in experiment [1], in experiment [2], in [3], in experiment [4], in experiment [5] and in experiment [6] was over 92 µM throughout. Further, the Potency in [15] was 10 µM (active); in experiment [19] it was 37.6 µM (active). Moreover, the activity change, negative = cytotoxicity in experiment [7] is -5.65%; in [8], -24.1%. The Potency result in experiment [9], in experiment [10], in experiment [11], in experiment [12] and in experiment [16] was “inactive” in each case. Further, the call in experiment [13] was inactive. The values for the activation in experiment [14], in experiment [17] and in [18] were -18.2%, -5.24% and -2.01%, respectively.
